Source: PubChem BioAssay (several laboratories)
Sampled rows, rich in hits. Any-hit rate of the full collection: about 2.5%.
aDG glyco up: increases alpha dystroglycan glycosylation. Pro5-aDG cells, alpha-DG glycosylation AlphaScreen (IIH6); 0% Pro5, 100% B10-LARGE cell signal. activation, % at 10 µM. actives 0.22% (n = 360,000). AID 624168;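 active = activation of at least 8% versus controls, or a plate z-score of at least 8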;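 also: Pro5 are CHO cells carrying HIG-tagged alpha-DG that lacks glycosylation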
HSF1 activator: increases HSF-1 driven luciferase reporter signal. NIH3T3-HGL HSF-1 luciferase reporter, MG132, 8 h; 100% = twice DMSO control signal. activation, % at 9 µM. actives 1.7% (n = 300,000);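 active = mean replicate activation of at least 50% with a set share of replicates each reaching 50%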;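 also: 0% = median of the neutral control wells and 100% = twice that signal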
GC-B act: GC-B (human) receptor activation. P20594. HEK293-GC-B cells, CNP EC30, cGMP TR-FRET; 0% at EC30 CNP, 100% saturating CNP. activation, % at 10 µM. actives 0.11% (n = 370,000). AID 1920062;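 active = activation at 10 µM reaching about 35% in either raw or pattern-adjusted values, limit read from the data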
DYRK1A inh: blocks rat Dyrk1A kinase activity; ADP-Glo luminescence, NFATc1 peptide; actives 0.43% (n = 310,000); inhibition, % at 12.5 µM; AID 504441; in the data active = inhibition above about 50%;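 also: plate controls were vehicle with enzyme for no effect and no enzyme for full effect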
NPR1 activator: GC-A (human) enzyme activation | P16066 | actives 0.14% (n = 370,000) | AID 1671463 | activation, % at 10 µM | HEK293 GC-A cells, cGMP TR-FRET, EC30 ANP; 0% at EC30 ANP, 100% saturating ANP; in the data active = activation above about 40%
HSF1 inhib: HSF1 inhibition | activity change, negative = inhibition, % at 7.5 µM (by protocol) | AID 2098 | actives 0.77% (n = 300,000) | NIH3T3-HGL HSE-luciferase, MG132-induced, luminescence 8 h; hits give low values;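 active = more than half of replicate wells show activity change below -50%, luminescence cut by over half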;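 also: luciferase reports HSF-1 transcriptional activity via heat shock element; 0% = median of DMSO wells and -100% = zero luminescence signal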
* hit, by the source's call; . = no result shown.

SMILES	aDG glyco up	HSF1 activator	GC-B act	DYRK1A inh	NPR1 activator	HSF1 inhib
O=C(O)c1cccc(NC(=S)N/N=C/c2cccnc2)c1	0	-62	-4	-2	2	-60*
O=C(CSc1cccc2cccnc12)N1CCCC1	-1	60*	9	9	8	57
CCCCN(C)CCCNC(=O)c1cn(CC)c2ccc(S(=O)(=O)N3CCc4ccccc4C3)cc2c1=O	5	13	2	3	-6	-4
O=C(/C=C/c1ccc(F)cc1)NC(=S)N1CCN(c2ccccn2)CC1	0	59*	0	-5	3	51
COc1ccc(CNC(=O)CN(Cc2ccccc2)C(=O)CCC(=O)Nc2nccs2)cc1	0	70*	3	3	0	24
Cc1ccc(C(=O)/C=C/c2cc(Br)cc(Br)c2O)o1	0	89*	-6	8	-2	72
CCn1c2ccccc2c2cc(/C=N/n3cnnc3)ccc21	0	-1	-8	4	-9	-8
COC(=O)N/N=C/c1cccc(OCCSc2ccc(Cl)cc2)c1	1	57*	-5	3	-9	23
O=c1c(-c2nc3ccccc3s2)cccn1Cc1ccccc1	1	93*	-5	2	10	50
Clc1cccc(-c2cc3nc4c(c(NCc5ccco5)n3n2)CCCC4)c1	1	58*	12	1	13	22
Cc1ccc2c(CN3CCC(C)CC3)cc(=O)oc2c1C	0	54*	15	5	11	24
Nc1nc(-c2cc3ccccc3o2)cs1	0	62*	1	3	11	48
Cc1ccc(/C=C/c2nc3ccccc3s2)s1	0	-76	-7	2	-2	-75*
CC(C)(C)c1ccc(NC(=O)Nc2ccc(F)cc2)cc1	4	57*	8	-2	-4	30
COC(=O)c1ccc(C2C(C(=O)OCC(C)C)=C(C)N=C3SCCC(=O)N32)cc1 (stereo unspecified)	0	0	-12	1	-3	-1
CCOC(=O)Cn1nnnc1C(C(C)C)N(Cc1cc2c(C)cc(C)cc2[nH]c1=O)C1CCCC1 (stereo unspecified)	0	123*	4	.	1	86
CCOC(=O)N1CCc2c(sc3nc[nH]c(=O)c23)C1	0	3	3	2	2	0
O=C(Cc1cccs1)N(Cc1cccs1)C1(C(=O)NC2CCCC2)CCCCC1	0	36	-20	-4	-44	8
CC(C)C(C)N(Cc1ccc(C(=O)O)cc1)C(=O)c1ccc2ccccc2n1 (stereo unspecified)	0	58*	2	4	4	18
N#CCCN1CCN(C(=S)c2ccc(-c3cc(Cl)ccc3Cl)o2)CC1	0	12	97*	-7	4	1
CCn1cc(CN2CCCC(C(=O)Nc3cccc(-n4cccn4)c3)C2)c(C)n1 (stereo unspecified)	0	-8	0	0	-3	-2
COC(=O)C(NC(=O)CNS(=O)(=O)c1ccc(Br)cc1)c1ccccc1 (stereo unspecified)	1	54*	-9	-5	-9	19
CCOC(=O)Cn1cc(C(=O)C(=O)N2CCOCC2)c2ccccc21	0	0	3	-3	-1	1
COc1ccc(-c2sc3ccc(OC)cc3c2-c2ccc(OC)c(F)c2)cc1	0	.	4	3	-1	.
O=C(Nc1ccc2ccccc2c1)c1ccccc1Cl	0	.	2	.	0	.
SMILES	aDG glyco up	HSF1 activator	GC-B act	DYRK1A inh	NPR1 activator	HSF1 inhib
c1ccc(CSc2nnc(-c3ccco3)n2Cc2ccco2)cc1	0	80*	-6	1	-1	50
CCOC(=O)CSC1=C(C#N)C(c2ccccc2C)C2=C(CCCC2=O)N1 (stereo unspecified)	0	-89	4	-2	6	-85*
O=c1[nH]c2ccccc2nc1/C=C/c1ccc(O)cc1	0	39	-3	0	-6	36
Cc1ccc2c(CN(C)Cc3cccc(Cl)c3)cc(=O)oc2c1C	0	18	-6	5	-4	16
COc1ccc(C(O)c2ncc(-c3ccccc3Cl)[nH]2)cc1 (stereo unspecified)	0	.	-1	.	0	.
O=C(/C=C\Nc1ccc2c(c1)OCO2)c1ccccn1	0	-71	9	16	10	-72*
Cc1cccc(Cn2c(NC3CCCC3)nc3c2c(=O)[nH]c(=O)n3C)c1	0	.	10	.	20	.
Cc1ccc(S(=O)(=O)N(C)C)cc1NC(=S)NC(C)CCCC(C)C (stereo unspecified)	1	57*	3	5	-3	18
CCOC(=O)CN1CC23C=CC(O2)C(C(=O)NC2CCCC2)C3C1=O (stereo unspecified)	0	-17	1	-12	6	-6
Cc1ccc(NC(=O)C2CCN(S(C)(=O)=O)CC2)c(C)c1	0	5	5	2	-2	-1
CC(=O)OC(C)C(=O)NS(=O)(=O)c1ccc(C)cc1 (stereo unspecified)	0	71*	2	3	25	38
O=C(NC(=S)Nc1cccnc1Cl)c1ccco1	0	12	-4	6	-1	9
COc1ccc(/C=C(\NC(=O)c2ccccc2)C(=O)N/N=C/c2sccc2C)cc1	0	97*	1	3	-10	57
Cn1c(=O)c2c(nc(CN3CCCCC3)n2Cc2c(F)cccc2Cl)n(C)c1=O	0	.	5	-1	-5	.
Cc1ccc2c(CC(=O)N3CCc4ccccc43)coc2c1	0	77*	5	0	-2	76
CCn1c(NC(=S)Nc2ccccc2)nc2ccccc21	-1	-69	1	5	4	-60*
CC(C)NC(=O)C(=O)Nc1ccc2c(c1)N(S(=O)(=O)c1cccs1)CCC2	0	-6	-4	3	1	-2
CN(C)c1ccc(/C=C/c2ccc3ccccc3n2)cc1	0	-87	.	14	.	-85*
COc1ccc(C(=O)NC(=S)N2CCCC2)cc1	0	26	6	1	1	16
COc1ccccc1NC(=O)CSc1nnc(-c2ccncc2)o1	0	-70	5	-3	3	-63*
CCN(CC)C(=O)c1[nH]cnc1C(=O)Nc1ccon1	0	.	9	0	1	.
O=C(c1ccccc1F)N1CCCC(C(=O)N2CCN(c3ccccc3)CC2)C1 (stereo unspecified)	0	2	-11	9	1	-4
